Bioassay records deposited in PubChem by National Center for Advancing Translational Sciences (NCATS).
Sampled rows, rich in hits. Any-hit rate of the full collection: about 2.7%.
GLP-1R inv ag: qHTS of GLP-1 Receptor Inverse Agonists (Inhibition Mode) | actives 1.6% (n = 410,000) | HEK293 GLP-1R CRE-luciferase, luminescence, 24 h; GLP-1R form is constitutively active | Potency, µM (top dose mostly 38.3 µM), hits mostly inhibitors | AID 624417, 2012 | Glucagon-like peptide 1 receptor (Homo sapiens), P43220; note: nearly all actives have a fitted effect of over 55% in size
Target sequence (P43220 whole entry, looked up): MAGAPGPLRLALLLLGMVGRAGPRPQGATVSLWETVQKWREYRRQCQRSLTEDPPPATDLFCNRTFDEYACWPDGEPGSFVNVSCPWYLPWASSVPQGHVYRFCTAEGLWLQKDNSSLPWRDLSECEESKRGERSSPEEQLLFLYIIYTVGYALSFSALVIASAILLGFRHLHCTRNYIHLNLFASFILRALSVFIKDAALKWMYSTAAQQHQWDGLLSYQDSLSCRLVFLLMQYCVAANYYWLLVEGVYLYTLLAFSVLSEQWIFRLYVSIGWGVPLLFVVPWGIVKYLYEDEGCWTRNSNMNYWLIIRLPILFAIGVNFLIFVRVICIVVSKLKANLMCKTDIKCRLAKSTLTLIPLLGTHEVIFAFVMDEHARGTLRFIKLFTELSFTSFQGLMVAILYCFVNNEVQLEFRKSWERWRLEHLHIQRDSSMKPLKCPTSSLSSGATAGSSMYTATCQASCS
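Cells are plated, allowed 12 hours at 37 deg C, then treated with compounds for 24 hr before luciferase detection reagent is added and luminescence is read after 12 min at room temperature. The HEK293 line carries constitutively active GLP-1R with a cAMP-responsive reporter.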
mIDH1 inhibitor: qHTS for Inhibitors of mutant isocitrate dehydrogenase 1 (IDH1): qHTS; Potency, µM (top dose mostly 76.6 µM), hits mostly inhibitors; IDH1-R132H enzyme, NADPH consumption, diaphorase/resazurin fluorescence; actives 0.093% (n = 390,000); note: nearly all actives have a fitted effect of over 65% in size
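IDH1-R132H (0.5 ug/mL) preincubated 30 min with compound, then NADPH (0.016 mM) and alpha-KG (2 mM) added; 80 min at RT, pH 7.5. Remaining NADPH coupled via diaphorase/resazurin to fluorescence (540/590 nm); concentration-response curves normalized to no-enzyme control.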
GLP1R cytotox: qHTS of GLP-1 Receptor Inverse Agonists: Cytotox Screen | HEK293 cAMP-luciferase reporter cells, luminescence, 24 h | Potency, µM (highest dose often 38.3 µM), most hits filed as inhibitors | actives 0.13% (n = 410,000);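 note: loss of luciferase light is scored as toxicity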
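MLSMR compounds, 24 hr on cells at 37 deg C/5% CO2; luminescence after luciferase reagent (12 min RT). Inhibition counted as the undesired cytotoxic outcome.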
GLP-1R agonist: qHTS of GLP-1 Receptor Agonists; Glucagon-like peptide 1 receptor (Homo sapiens), P43220; HEK293 GLP-1R CRE-luciferase, luminescence, 4-6 h; cells express a hypersensitive GLP-1R form; Potency, µM (doses to about 45.6 µM), hits mostly activators; actives 0.007% (n = 380,000)
TrxR1 substrate: qHTS Assay for Substrates of Mammalian Selenoprotein Thioredoxin Reductase 1 (TrxR1): qHTS. purified TrxR1 substrate turnover, NADPH consumption readout. Potency, µM (series often up to 114 µM). actives 0.01% (n = 390,000). AID 588456, 2011; note: nearly all actives have a fitted effect of over 50% in size
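Rat TrxR1, dispensed at 90 nM, was prereduced with 400 uM NADPH (final) for 5 min at ~22 deg C, then incubated with compound 15 min before 400 uM selenite. A first-read NADPH fluorescence drop versus no-compound background flagged substrates.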
TrxR1 inh: qHTS Assay for Inhibitors of Mammalian Selenoprotein Thioredoxin Reductase 1 (TrxR1): qHTS. Thioredoxin reductase 1, cytoplasmic (Rattus norvegicus), O89049. recombinant rTrxR1, NADPH fluorescence consumption, selenite substrate. Potency, µM (highest dose often 114 µM), most hits filed as inhibitors. actives 1% (n = 390,000). AID 588453, 2011; note: nearly all actives have a fitted effect of over 65% in size
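Rat TrxR1 (90 nM in the dispensed reagent) was pre-reduced with 400 uM NADPH for 5 min at room temperature, then incubated with compound for 15 min. After 400 uM selenite was added, NADPH fluorescence (Ex 340/Em 450 nm) was followed for 8 min.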
Of the large screens only hits and unclear results are named; the others gave an inactive call. Calls come from the whole dose curve; as a rule, active = well fitted curve in the direction sought with a large enough effect; inconclusive = small, poorly fitted or top-dose-only effect, or another doubt; inactive = no such curve, though single readings can be large; an effect the other way counts as inactive or inconclusive.

C=CCNC(=S)NNc1nc2c(c(=O)[nH]1)C1(CCCCC1)Cc1ccccc1-2	GLP-1R inv ag 10µM
CC(C)c1[nH]nc2c1C(Cc1ccccc1)C(C#N)=C(N)O2 (configuration not stated)	GLP1R cytotox inconclusive, TrxR1 inh 17.8µM
COc1ccc(/C=C2\CCC(C3CCCC3)C2=O)cc1 (configuration not stated)	GLP-1R agonist inconclusive
CC(/C=N/n1c(-c2ccc(C)cc2)n[nH]c1=S)=C\c1ccco1	TrxR1 inh inconclusive
CCN(CC)CCCNC(=O)c1ccc(S(=O)(=O)Nc2ccc(C)c(C)c2)cc1	GLP-1R inv ag 7.94µM
CCOC(=O)c1cc(-c2ccc(C)cc2)n(CC(=O)Nc2ccccc2F)c1C	none
CN(C)C(=O)c1cccc(COc2ccc(N3C(N)=NC(N)=NC3(C)C)cc2Cl)c1	GLP-1R inv ag 2.2µM (no result: TrxR1 substrate, TrxR1 inh)
CCCCCCN(C(=O)CCCCCN1C(=O)NC(c2ccc([N+](=O)[O-])cc2)C(C(=O)OCc2ccccc2)=C1C)C(C(=O)NCCCC)C1CCCCC1 (configuration not stated)	none
O=C1/C(=C\c2ccc(Cl)cc2)CCC1CNc1ccc(Cl)cc1 (configuration not stated)	TrxR1 inh 7.9µM
O=C(O)CCSc1ccc([N+](=O)[O-])cc1[N+](=O)[O-]	TrxR1 inh 71µM
Clc1ccc(C(c2ccccc2)c2c[nH]c3ccccc23)s1 (configuration not stated)	GLP-1R inv ag inconclusive
CC(C)(Oc1ccc(Cl)cc1)C(=O)NCC(c1ccco1)N1CCCCC1 (configuration not stated)	GLP-1R inv ag 8.91µM
CCCCCOc1ccc(Br)cc1CSC(=N)N	GLP-1R inv ag inconclusive, GLP1R cytotox 10µM
Fc1ccc2cnc(-c3ccccc3)c(-c3ccc(C(F)(F)F)cc3)c2c1	GLP-1R inv ag 12.6µM
Cc1ccc(C(=O)/C=C/Nc2ccccn2)cc1	GLP-1R inv ag 5.6µM
Cn1c(-c2c(N)n(CCc3ccccc3)c3nc4ccccc4nc23)nc2ccccc21	GLP-1R inv ag inconclusive
C#CCOCCOCCOCCNc1nc(N2CCN(C(=O)[C@H](CCC(=O)O)n3cc(C(N)CC(C)C)nn3)CC2)nc(N2CCN(C(=O)[C@H](Cc3cc4ccccc4[nH]3)n3cc(C(N)CC(C)C)nn3)CC2)n1 (some centres not stated)	TrxR1 inh 28µM
CC1(C)Cc2ccccc2-c2nc3ccccc3c(=O)n21	GLP-1R inv ag 7.9µM
Cc1ccccc1Nc1nnc(-c2ccc(C)c(S(=O)(=O)N3CCCCC3)c2)c2ccccc12	GLP-1R inv ag 3.2µM (no result: GLP-1R agonist)
CCOC(=O)c1c2c(n(Cc3ccccc3)c1C)C(=O)C(=O)c1ccccc1-2	GLP-1R inv ag inconclusive, GLP1R cytotox 5µM
O=C(CN1C(=O)C2CCCCN2c2ccc(C(=O)N3CCCC3)cc21)NCc1ccc(F)cc1 (configuration not stated)	none (no result: GLP-1R agonist)
Cc1cccc(C)c1N1CCN(C(c2cc3ccccc3o2)c2nnnn2C(C)(C)C)CC1 (configuration not stated)	GLP-1R inv ag inconclusive (no result: mIDH1 inhibitor, TrxR1 substrate, TrxR1 inh)
COc1cccc(CN2CCC2(C)C(=O)Nc2cccc(Oc3ccccc3)c2)c1F (configuration not stated)	GLP-1R inv ag 3.16µM, GLP1R cytotox inconclusive (no result: mIDH1 inhibitor, TrxR1 substrate, TrxR1 inh)
Cc1ccc(C)c(Cn2c(=O)cc(C)c3c(C)nn(-c4cccc(F)c4)c32)c1	none (no result: GLP-1R agonist)
COc1ccc(OC)c(CNC(=O)c2cnc3c(C)cccn3c2=O)c1	none (no result: GLP-1R agonist)
C=Nc1ccc(/C=C/c2ccnc3ccccc23)cc1	none (no result: GLP-1R inv ag, mIDH1 inhibitor, GLP1R cytotox, GLP-1R agonist)
Nc1nc(=S)c2snnc2[nH]1	none (no result: GLP-1R inv ag, mIDH1 inhibitor, GLP1R cytotox, GLP-1R agonist)
